# Screens (PubChem)
# HPGD inh = qHTS Assay for Inhibitors of HPGD (15-Hydroxyprostaglandin Dehydrogenase); 15-hydroxyprostaglandin dehydrogenase [NAD(+)] (Homo sapiens), P15428; Potency, µM, for the others: at the top dose activity change, negative = inhibition, actives largely listed as inhibitors; actives 4.3% (n = 150,000); purified HPGD, NADH fluorescence kinetic, PGE2 substrate; active = well fitted inhibition curve with a large enough effect, not every such curve was filed as active; inconclusive = small, poorly fitted or top-dose-only effect, or another doubt; inactive = no such curve, though single readings can be large or run the other way; also: potency is read from the fitted curve at half-maximal effect
#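 NADH formation kinetics: reaction with 30 uM PGE2 and 1 mM NAD+ (final), 20 nM enzyme, Tris-HCl pH 8 with Tween 20, after 15 min compound preincubation at room temperature. Fluorescence change, last versus first of five reads.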
# NPSR antag = qHTS Assay for Antagonists of the Neuropeptide S Receptor: cAMP Signal Transduction; CHO-NPSR cells, cAMP TR-FRET, antagonist mode; Potency, µM (series often up to 38.3 µM), without a hit: at the highest dose activity change, negative = inhibition, actives largely listed as inhibitors; actives 1% (n = 220,000); AID 1461, 2008; also: potency is read from the fitted curve at half-maximal effect; nearly all actives have a fitted effect of over 50% in size
# 12-hLO inh = qHTS Assay for Inhibitors of 12-hLO (12-human lipoxygenase); Polyunsaturated fatty acid lipoxygenase ALOX12 (Homo sapiens), P18054; purified 12-hLO, xylenol orange hydroperoxide absorbance; actives 0.12% (n = 150,000); Potency, µM (titrated, usually from 57.1 µM), inactives show at the highest dose activity change, negative = inhibition, hits mostly inhibitors; also: potency is read from the fitted curve at half-maximal effect; nearly all actives have a fitted effect of over 55% in size
# Target sequence (P18054 whole entry, looked up): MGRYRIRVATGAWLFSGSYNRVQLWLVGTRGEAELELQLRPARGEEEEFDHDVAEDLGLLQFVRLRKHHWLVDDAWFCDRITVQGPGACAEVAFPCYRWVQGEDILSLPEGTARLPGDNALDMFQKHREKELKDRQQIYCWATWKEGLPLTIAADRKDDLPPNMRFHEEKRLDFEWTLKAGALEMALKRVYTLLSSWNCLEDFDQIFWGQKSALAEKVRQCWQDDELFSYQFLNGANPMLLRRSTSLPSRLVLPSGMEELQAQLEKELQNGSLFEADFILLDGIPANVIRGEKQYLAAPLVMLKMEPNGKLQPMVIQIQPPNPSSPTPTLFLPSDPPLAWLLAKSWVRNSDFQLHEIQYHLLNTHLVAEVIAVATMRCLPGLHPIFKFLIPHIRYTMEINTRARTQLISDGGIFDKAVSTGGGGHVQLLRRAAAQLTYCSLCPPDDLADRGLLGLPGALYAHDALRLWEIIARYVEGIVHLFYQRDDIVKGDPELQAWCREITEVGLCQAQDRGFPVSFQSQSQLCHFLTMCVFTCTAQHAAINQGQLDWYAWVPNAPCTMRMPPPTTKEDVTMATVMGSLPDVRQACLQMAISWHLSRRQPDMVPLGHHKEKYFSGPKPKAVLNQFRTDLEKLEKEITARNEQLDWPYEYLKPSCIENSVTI
#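 Lipoxygenase turnover measured by absorbance at 573 and 405 nm after Fe-XO development. Human 12hLO 150 nM, arachidonate 40 uM, pH 7.0 Hepes buffer with detergent; 15 min compound preincubation, 30 min reaction.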
# ALDH1A1 inh = qHTS Assay for Inhibitors of Aldehyde Dehydrogenase 1 (ALDH1A1); Aldehyde dehydrogenase 1A1 (Homo sapiens), P00352; Potency, µM (titrated, usually from 75.3 µM), without a hit: top-dose activity, negative = inhibition, actives largely listed as inhibitors; AID 1030, 2008; Purified ALDH1A1, NADH fluorescence, propionaldehyde substrate; actives 7.3% (n = 220,000); active = well fitted inhibition curve with a large enough effect, not every such curve was filed as active; inconclusive = small, poorly fitted or top-dose-only effect, or another doubt; inactive = no such curve, though single readings can be large or run the other way;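 also: potency is read from the fitted curve at half-maximal effect; plate controls were no enzyme wells and a reference inhibitor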
# IMPase inh = qHTS Assay for Identifying the Cell-Membrane Permeable IMPase Inhibitors; Inositol monophosphatase 1 (Rattus norvegicus), P97697; CHO-M1 cells, IP1 accumulation, HTRF TR-FRET ratio; inhibition (IP1 accumulation), % at 46.1 µM; 120,000 tested, under 10 active; active = well fitted curve in the direction sought with a large enough effect in the signal ratio, not every such curve was filed as active; inconclusive = small, poorly fitted or top-dose-only effect, or a change in a side signal; inactive = no such curve, though single readings can be large or run the other way; the % refers to the signal ratio;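 also: cells stimulated with carbachol in lithium chloride buffer; plate controls were DMSO basal wells for no effect and reference inhibitor wells for full effect; higher means more IMPase inhibition seen as more IP1 and lower FRET ratio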
#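 Cellular IMPase inhibition is scored as a rise in cytosolic IP1, detected by competitive TR-FRET between d2-labelled IP1 and a europium anti-IP1 antibody. M1-expressing CHO cells were stimulated with carbachol for 30 min at 37C, with lithium (50 mM LiCl) present in the buffer.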
# IMPase Li inh = qHTS Assay for Identifying the Cell-Membrane Permeable IMPase Inhibitors: Potentiation with Lithium. CHO-M1 cells, IP1 TR-FRET (IP-One), carbachol + lithium. Potency, µM (highest dose often 59.4 µM), without a hit: top-dose activity, negative = IMPase inhibition, hits mostly inhibitors. actives 0.35% (n = 210,000);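 also: IP1 builds up when IMPase is blocked and the TR-FRET signal falls; potency is read from the fitted curve at half-maximal effect; plate controls were basal vehicle for no effect and high inhibitor control for full effect; nearly all actives have a fitted effect of over 50% in size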
#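 Readout is a homogeneous TR-FRET IP1 immunoassay (Ex 320, Em 665 and 620), where raised cytosolic IP1 lowers signal. Cells were CHO-M1 treated 30 min at 37C with test compounds plus a little lithium; AC50 values came from Hill-equation fitting.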
# * marks the source's active call; other numbers are inactive results; ? = inconclusive; / = no result shown; [ ] = another dose, or the depositor's remark. Only some compounds are listed: those with a hit (about 8.9% of all), similar ones and a draw of the others. Unless noted, calls follow the shape of the dose curve; as a rule, active = well fitted curve in the direction sought with a large enough effect; inconclusive = small, poorly fitted or top-dose-only effect, or another doubt; inactive = no such curve, though single readings can be large; an effect the other way counts as inactive or inconclusive. Unless noted, % is scaled to controls: 0 for no effect and ±100 for the full control effect.
SMILES,HPGD inh,NPSR antag,12-hLO inh,ALDH1A1 inh,IMPase inh,IMPase Li inh
COC(=O)COc1ccc(S(=O)(=O)N2CCN(c3ccc(OC)cc3)CC2)cc1,/,0%,/,-9%,/,9%
CCCn1c(=O)c(C(=O)NNS(=O)(=O)c2ccc(Cl)cc2)c(O)c2ccccc21,-20%,-4%,-16%,32µM*,/,1%
CCOC(=O)C1CCCN(CCC(=O)Nc2cccc(C)c2)C1 (configuration not stated),/,1%,/,-6%,-9,0%
Cc1ccccc1Nc1nnc(SCc2cc([N+](=O)[O-])cc3c2OCOC3)s1,14µM*,-29%[46.1 µM],-6%,?,12,52%[38.3 µM]
Cc1nnc2nc(-c3ccccc3)nc(-c3ccccc3)n12,/,-36%,/,/,/,/
Nc1nnnn1/N=C/c1ccc(N2CCCCC2)c([N+](=O)[O-])c1,-14%,-37%,3%,0.071µM*,9,25%
COc1cc(/C=C/C(=O)N2CCC=CC2=O)cc(OC)c1OC,-24%,/,-3%,10µM*,/,5%
N#Cc1cccc(NC(=O)N2CCCC3(CCN(C(=O)c4ccco4)CC3)C2)c1,-23%,/,4%,22µM*,/,20%
CCCCN(CC)Cc1ccc(CNC(=O)Nc2ccccc2)o1,-8%,-4%[46.1 µM],11%,9%,-12,26%[38.3 µM]
Cc1ccc(-n2[nH]c(C)c(/C=N/c3cccc(C)n3)c2=O)cc1,/,-24%,/,/,/,/
CN1C[C@@H]2C(c3ccc(Cl)nc3)C3(c4cccnc4)CC2(C3)[C@H]1c1ccccc1 (some centres not stated),-11%,?,4%,0%,/,-7%
O=C(Nc1nc(-c2ccccn2)cs1)c1cc(Cl)ccc1[N+](=O)[O-],/,-58%,/,10µM*,/,-4%
COc1ccccc1CNC(=O)C(=O)NCC1OCCN1S(=O)(=O)c1cccs1 (configuration not stated),/,3%,/,/,/,/
CCC(C)(C)n1nnnc1C(c1ccc(C)cc1)N1CCN(Cc2ccc3c(c2)OCO3)CC1 (configuration not stated),5%,-15%[46.1 µM],-3%,-9%,12,4%
COc1cc(CNC2CCCC2)cc(Cl)c1OCc1ccc(F)cc1,0%,1%[46.1 µM],-6%,17%,-2[1.84 µM],16%[38.3 µM]
COc1cc(OC)cc(C(=O)NC(=S)Nc2ccc(N3CCCC3)cc2)c1,-11%,21%,-23%,11µM*,/,8%
CC(C)COc1ccc(CN=C(N)N=C(N)N)cc1Cl,3%,28%,2%,9%,3,-1%
Cc1cc(C=C(C#N)C#N)c(C)n1-c1ccccc1,-9%,-1%[46.1 µM],3%,8%,-5,-22%[38.3 µM]
Cc1ccc(-c2nnn(CC(=O)N(Cc3ccco3)C(C(=O)NC(C)(C)C)c3cccs3)n2)o1 (configuration not stated),-3%,-5%[46.1 µM],-4%,28µM*,0[0.369 µM],8%
COc1ccc(-c2nc(N3CCOCC3)nc3n[nH]c(N)c23)cc1,?,-4%[46.1 µM],-8%,?,8,23%[38.3 µM]
CCOC(=O)c1sc2nc(C)nc(Nc3ccc(OC)cc3)c2c1C,/,-18%,/,-3%,/,-16%
CCn1c(C)cc(/C=C2/SC(=S)N(CC(=O)O)C2=O)c1C,/,-13%,/,12%,/,17%
O=c1[nH]c(=S)c2[nH]c(=O)n(-c3ccccc3)c2[nH]1,-16%,/,3%[11.4 µM],0%[13.5 µM],/,1%
CC(=O)c1ccc(NS(=O)(=O)c2ccc(C)cc2)cc1,?,-2%[46.1 µM],0%,-11%,-4,21%[38.3 µM]
Cc1ccc2c(CSc3nc4nc(C)cc(C)n4n3)cc(=O)oc2c1,/,10µM*,-16%,3%,2,/
SMILES,HPGD inh,NPSR antag,12-hLO inh,ALDH1A1 inh,IMPase inh,IMPase Li inh
CN(CCNC(=O)c1cn(C)c2ccc(S(=O)(=O)N3CCCC3)cc2c1=O)CCc1ccccc1,-7%,17%[46.1 µM],-3%,32µM*,8,1%[38.3 µM]
O=C(c1ccc(COc2ccccc2Cl)o1)N1CCN(c2ccccc2)CC1,-17%,-20%[46.1 µM],-4%,?,5,22%[38.3 µM]
O=C(CN(Cc1ccccc1)S(=O)(=O)c1ccc(Br)cc1)NCc1ccco1,-19%,?,-2%,13µM*,5,32%[38.3 µM]
CCN1C(=O)c2cccc3c(S(=O)(=O)NCc4cccnc4)ccc1c23,-25%,2%[46.1 µM],8%,?,-15,2%[38.3 µM]
CCOC(=O)c1cc2sccc2n1Cc1ccccc1,-2%,-7%[46.1 µM],-8%,?,?,36%[38.3 µM]
CSc1ccc(S(=O)(=O)N2CCN(Cc3ccc4c(c3)OCO4)CC2)cc1,-3%,-21%,3%,14µM*,1,8%
Cn1cc(/C=N/Nc2ccccc2)c2ccccc21,/,8%,/,8.9µM*,/,-2%
O=C(C[N+]1(CC#Cc2ccccc2)CCCCC1)c1ccccc1,/,5%,/,8.9µM*,/,25%
COc1ccc(C(=O)NC(=S)Nc2cccc(Cl)c2N2CCOCC2)cc1[N+](=O)[O-],-8%,?,-4%,0.4µM*,7,-5%[38.3 µM]
CCn1c(SCC(=O)Nc2ccc(C(=O)OC)cc2)nc2cccnc21,3.5µM*,17%,7%,1%,4,-5%
CCN1C(=O)C(CC(=O)Nc2ccc(OC)cc2)N(CCc2ccccc2)C1=S (configuration not stated),/,-36%,/,2µM*,/,8%
Cc1cccc(NC(=O)CS(=O)(=O)c2cn(CC(=O)N3CCOCC3)c3ccccc23)c1,/,-8%,/,?,/,0%
COc1ccc(CNC(=O)C(C)Sc2ccc(C)cc2)cc1 (configuration not stated),/,-6%,/,14µM*,/,-1%
Cc1cc(C)n(C(=O)CNC(=O)CCc2ccccc2)n1,16µM*,-10%[46.1 µM],-7%,5%,0,10%[38.3 µM]
COc1ccc(CC(=O)Nc2ccc(C(=O)NC(C)(C)C)cc2)cc1OC,/,2%,/,0%,/,2%
CCN1C(=O)/C(=C/c2ccc(C)o2)N(C)C1=S,?,18%,-23%,1.6µM*,-7,0%
O=C(NCc1ccncc1)C(=O)NCC(c1ccco1)N1CCN(c2ccc(F)cc2)CC1 (configuration not stated),-17%,25%,-7%,-2%,/,-3%
O=C(COc1ccc2ccccc2c1)Nc1nccs1,/,-3%,/,-4%,/,4%
